MITF inh: MITF inhibitors, primary screen, biochemical, AlphaScreen, human. AlphaScreen MITF homodimerization, bead proximity signal. actives 0.91% (n = 650,000). inhibition, % at 2.6 µM; in the data active = inhibition above about 50%
TEAD-YAP block: TEAD-YAP interaction inhibition, primary screen, TEAD-YAP interaction inhibitor project, luminescence, HEK-TIYL cells; AID 1259422, 2018; TEAD-Gal4/YAP UAS-luciferase luminescence; actives 1.4% (n = 640,000); inhibition, % at 9.12 µM; in the data active = inhibition above about 32%
FBW7 act: FBW7 E3 ligase activators, primary screen, biochemical, AlphaScreen, human | F-box/WD repeat-containing protein 7 (Homo sapiens), Q969H0 | AlphaScreen FBW7–phospho-cyclin E peptide binding, activator screen | normalized activity (activation), % at 26.1 µM | actives 0.13% (n = 650,000) | AID 1259310, 2017; in the data active = normalized activity above about 1.9%;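 also: purified mutant Fbw7 with reduced substrate affinity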
Target sequence (Q969H0 whole entry, looked up): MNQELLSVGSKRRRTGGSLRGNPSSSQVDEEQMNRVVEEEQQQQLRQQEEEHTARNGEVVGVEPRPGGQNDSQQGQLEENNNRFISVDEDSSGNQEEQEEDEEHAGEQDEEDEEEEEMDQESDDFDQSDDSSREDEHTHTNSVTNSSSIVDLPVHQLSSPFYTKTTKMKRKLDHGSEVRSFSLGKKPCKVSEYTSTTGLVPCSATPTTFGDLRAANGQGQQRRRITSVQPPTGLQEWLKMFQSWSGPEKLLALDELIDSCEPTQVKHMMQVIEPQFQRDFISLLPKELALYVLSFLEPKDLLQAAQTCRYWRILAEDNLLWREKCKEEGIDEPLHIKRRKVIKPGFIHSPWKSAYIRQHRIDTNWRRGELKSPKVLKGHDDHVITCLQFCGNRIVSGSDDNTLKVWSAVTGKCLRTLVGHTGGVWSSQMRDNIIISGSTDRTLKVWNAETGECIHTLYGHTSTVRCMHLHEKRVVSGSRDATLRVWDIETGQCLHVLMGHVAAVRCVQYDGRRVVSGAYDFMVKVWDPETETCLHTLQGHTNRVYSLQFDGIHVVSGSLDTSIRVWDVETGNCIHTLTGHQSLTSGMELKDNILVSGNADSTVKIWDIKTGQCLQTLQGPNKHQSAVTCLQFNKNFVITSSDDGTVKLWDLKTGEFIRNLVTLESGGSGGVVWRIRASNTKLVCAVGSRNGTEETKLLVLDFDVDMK
GPR151 ag: activators of human GPR151, primary screen, cell-based, PathHunter beta-arrestin, luminescence; activation, % at 11.2 µM; G-protein coupled receptor 151 (Homo sapiens), Q8TDV0; actives 1% (n = 650,000); PathHunter beta-arrestin GPR151 cells; in the data active = activation above about 4.9%
Hits are given with their value; – = inactive. In the library only some 3.4% were active in any assay of this set; here they are far more common.

SMILES	MITF inh	TEAD-YAP block	FBW7 act	GPR151 ag
O=C(Cc1ccc(F)cc1)Nc1ccc(Nc2cc(-n3ccnc3)ncn2)cc1	–	–	–	–
O=C1NC(=Nc2ccc(O)cc2)S/C1=C\c1ccccc1F	–	43	–	–
COCCOC(=O)c1[nH]c2c(c1C)C(=O)CC(c1ccco1)C2 (configuration not stated)	–	49	–	–
COc1ccc(C(=O)N2CCN(c3ccc(OC)nn3)CC2)cc1	–	–	–	–
COc1ccccc1CNc1nc2ccccc2n1CCN1CCOCC1	–	–	–	–
OCCCNc1cc(-c2ccccn2)nc(-c2ccccc2)n1	–	–	–	–
CCN(CC)c1ccc(/C=N/NC(=O)c2nonc2N)cc1	–	45.6	–	–
Oc1ccc(/C=C/c2ccc3ccccc3n2)cc1	–	85	–	–
O=C(OCc1csc(Nc2ccccc2)n1)C1CC2C=CC1C2 (configuration not stated)	–	38	–	–
COc1ccc(-c2cc(N3CCN(C/C=C/c4ccccc4)CC3)ncn2)cc1	–	35	–	–
COCCOC(=O)c1[nH]c2c(c1C)C(=O)CC(c1ccccc1)C2 (configuration not stated)	–	49.0	–	–
Cn1ncc(Cl)c1C(=O)Nc1ccc2nc(NC(=O)C3CCCCC3)sc2c1	–	57.3	–	–
COc1ccc(Cc2cnc(NC(=O)COc3ccccc3Cl)s2)cc1	–	58	–	–
Oc1cccc(C(Nc2nccs2)c2ccc3cccnc3c2O)c1 (configuration not stated)	69	73	–	–
Cc1cccc(NC(=O)CC2(CC(=O)O)CCCC2)c1	–	–	–	–
COc1ccccc1NC1=C/C(=N/S(=O)(=O)c2ccccc2)c2ccccc2C1=O	71.2	47.7	–	–
N#Cc1cc2c(nc1N)sc1c(-c3ccc(Br)cc3)c(C#N)c(N)nc12	–	–	–	–
O=C1CC(Sc2nc3ccccc3s2)C(=O)N1c1ccccc1 (configuration not stated)	–	–	–	–
CN1CCN(Cc2ccccc2-c2ccco2)CC1CCO (configuration not stated)	–	–	–	–
Cc1ccc(-c2cn3nc(C)c(C)nc3n2)cc1	–	46	–	–
COc1cc(C2C(C(=O)OC3CCCC3)=C(C)NC3=C2C(=O)CCC3)ccc1O (configuration not stated)	–	–	–	–
CC(C)NC(=O)c1nnc(Cc2c(F)cccc2Cl)o1	–	–	–	–
CNc1nc(-c2ccc3c(c2)CC(C)N3S(C)(=O)=O)cs1 (configuration not stated)	–	44.3	–	–
O=C(Cc1ccc(Cl)cc1)NCc1cccs1	–	–	9.5	–
N#Cc1c(NC(=O)C2CC2c2ccccc2)sc2c1CCC2 (configuration not stated)	–	42.6	–	–
SMILES	MITF inh	TEAD-YAP block	FBW7 act	GPR151 ag
Cc1cc(C)c2c(n1)nn1c(NCc3ccco3)cc(C)nc21	–	–	254	–
C/C(=N\NC(=O)c1cc(-c2ccc(CC(C)C)cc2)n[nH]1)c1ccncc1	–	67	–	–
Cc1cnc(Nc2ccncc2)nc1Nc1ccccc1	–	49	–	–
O=C(NCCOc1ccc(Cl)cc1)c1ccco1	–	–	2.3	–
CN1/C(=C/c2cc[n+](C)cc2)Sc2ccccc21	–	–	–	–
CCCN1CCC2(CC1)NC(=O)N(CC(=O)NCCc1ccc(OC)c(OC)c1)C2=O	–	–	2.7	–
Nc1nnc(-c2ccc(Oc3nc(N4CCOCC4)nc(N4CCOCC4)n3)cc2)s1	–	–	–	–
COc1cc(C2C3=C(CC(C)(C)CC3=O)Nc3c2ccc2ccccc32)cc(Br)c1O (configuration not stated)	–	60	–	–
CN(C)c1ccc2c(c1)OC(N)=C(C#N)C2c1cccc(C(F)(F)F)c1 (configuration not stated)	–	56.5	–	–
O=[N+]([O-])c1ccc(-c2nc(-c3ccccc3Cl)no2)cc1	–	–	–	–
CCC1=[N+](CC(=O)c2ccccc2)CCn2cccc21	–	–	2.5	–
CCOC(=O)c1[nH]c(C)c(C(=O)NC(C)C)c1C	–	–	–	–
COc1ccc(C(=O)/C(=C\c2ccc(OC)c(OC)c2)c2nc3ccccc3o2)cc1	–	43	–	–
Cc1cc(OCCOCCN2CCN(C)CC2)cc(C(C)C)c1	–	–	–	–
CCCC(=O)N1c2ccccc2C(N(C(=O)c2ccccc2)c2ccc(F)cc2)CC1C (configuration not stated)	–	–	–	–
CC(C)n1cnc2c(NC3CCN(Cc4ccccc4)CC3)nc(-c3csc4ccccc34)nc21	–	–	–	–
Cc1ccccc1C1NC(=S)NC2=C1C(=O)CC(C)(C)C2 (configuration not stated)	–	–	–	–
COc1ccc(C(=O)Nc2ccc3c4c(cccc24)CC3)cc1	–	–	–	–
O=C1c2cccc3c(Br)ccc(c23)C(=O)N1O	–	–	–	–
O=C(Nc1ccc(Cl)cn1)c1ccccn1	–	–	–	–
Cc1ccc(-n2ncc3c(N4CCN(c5cccc(Cl)c5)CC4)ncnc32)c(C)c1	–	–	–	–
Clc1ccc2nc(C3CCN(Cc4nnnn4C4CCCC4)CC3)[nH]c2c1	–	37	–	–
CCn1c(SCC(=O)Nc2ccc(C(=O)OC)cc2)nnc1-c1c[nH]c2ccccc12	–	–	–	–
c1ccc(Nc2nc(Nc3ncccn3)nc3nc[nH]c23)cc1	–	–	–	–
COc1ccccc1N1C(=O)/C(=C\c2cccn2C)C(=O)NC1=S	56	–	–	–
SMILES	MITF inh	TEAD-YAP block	FBW7 act	GPR151 ag
CC(=O)N1CCc2cc(C(=O)CN3CCN(c4ccc(Cl)cc4)CC3)ccc21	–	44	–	–
CCc1ccc(NC(=O)CSc2nc3ccccc3nc2Cc2ccc(F)cc2)cc1	–	–	–	–
CN(C)c1ccc(C(=NO)c2ccc(N(C)C)cc2)cc1	–	–	–	–
CC(=O)c1ccc(NC(=O)NNC(=O)c2ccccn2)cc1	–	–	–	–
CCn1c(C)nc2cc(-c3nc4n(n3)Cc3ccccc3-4)ccc21	–	102.7	–	–
CSc1nnc2c(n1)OC(c1ccco1)N(C(=O)c1ccccc1)c1ccccc1-2 (configuration not stated)	–	53	–	–
Cc1cc2c(N3CCN(Cc4ccc5c(c4)OCO5)CC3)ncnc2s1	–	45.5	–	–
CCOC(=O)C1CCCN(Cc2ccc(OC)c(OC)c2OC)C1 (configuration not stated)	–	–	–	–
N#Cc1c(C(F)(F)F)cc(-c2ccccc2)nc1SCC(=O)C1CC1	–	–	–	–
COc1ccc(S(=O)(=O)N(CCCC(=O)O)Cc2c(Cl)cccc2Cl)cc1	–	–	–	–

Compound activity deposited in PubChem BioAssay by The Scripps Research Institute Molecular Screening Center.
